# Compound activity: PubChem BioAssay, National Center for Advancing Translational Sciences (NCATS)
# Rows were chosen to be rich in hits. Some 4.7% of all compounds tested hit in one or more screens of this group.
# TRHR agonist-1: TRH receptor (human) agonism; P34981; TRHR cells, calcium flux fluo-8, FDSS agonist mode; activation, % at 2 µM; hit rate 0.18% among 360,000
# Target sequence (P34981 whole entry, looked up): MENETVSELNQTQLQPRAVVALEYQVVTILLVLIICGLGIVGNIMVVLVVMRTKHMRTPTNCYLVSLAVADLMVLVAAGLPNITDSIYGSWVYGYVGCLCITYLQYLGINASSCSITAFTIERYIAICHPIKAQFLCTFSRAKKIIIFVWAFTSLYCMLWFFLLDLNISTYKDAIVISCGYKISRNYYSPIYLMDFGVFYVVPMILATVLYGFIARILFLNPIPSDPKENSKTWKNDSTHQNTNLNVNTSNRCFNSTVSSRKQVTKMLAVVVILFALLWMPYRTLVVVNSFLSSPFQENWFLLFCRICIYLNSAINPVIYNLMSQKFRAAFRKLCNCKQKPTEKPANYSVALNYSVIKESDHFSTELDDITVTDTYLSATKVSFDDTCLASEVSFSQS
#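 TRHR-expressing cells, plated overnight in medium with 10% serum, were loaded with fluo-8 calcium dye at room temperature. After a 10 s baseline, library compound was pin-added and calcium release was recorded kinetically (ex 480/em 530) as agonist response.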
# D1 antag: human D1 dopamine receptor antagonism; HEK293 TREx D1 cells, calcium flux, dopamine EC80; hits give low values; hit rate 3.2% among 360,000; activity change, negative = inhibition, % at 10 µM; in the data active means activity change below about -30%
#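 Cells carrying a force-coupled, tetracycline-inducible human D1 receptor report calcium flux. Each well gets a 10 s baseline, compound with 180 s monitoring, then an EC80 dopamine stimulus with a second 180 s kinetic read.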
# D1 ag: human D1 receptor agonism; HEK293 T-REx D1 cells, calcium flux, agonist mode; activation, % at 2 µM; hit rate 1% among 360,000; AID 504660
#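 Inducible HEK293 T-REx D1 cells, force-coupled to calcium signalling, were plated at 4000 cells/well with tetracycline and held overnight at 30 C. After no-wash calcium dye loading, compound-evoked calcium rise over 180 s flagged agonists.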
# TRHR enhancer-1: TRH receptor (human) allosteric enhancement | P34981 | TRHR cells, fluo-8 calcium fluorescence, EC20 TRH enhancement | enhancement, % at 2 µM | hit rate 0.66% among 360,000 | AID 493056; in the data active means enhancement above about 30%
#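 Enhancer read-out: after compound pinning and an initial kinetic agonist-mode read, an EC20 of TRH (10 nM final) was injected and fluo-8 calcium signal (Ex 480/Em 530) followed at 1 s/cycle for 100 cycles in TRHR-expressing cells.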
# D1 PAM: human D1 dopamine receptor positive modulation; HEK293 TREx D1 cells, calcium flux, dopamine EC20 potentiation; potentiation, % at 10 µM; hit rate 0.036% among 360,000; in the data active means potentiation above about 30%
# TRHR enhancer-2: confirmation of human TRH receptor allosteric enhancers; shares compounds with TRHR enhancer-1; TRH receptor cell assay, enhancer confirmation qHTS; activity change, negative = inhibition, % at 46.1 µM; 970 tested, under 10 active; AID 493076; active means well fitted curve in the direction sought with a large enough effect; inconclusive means small, poorly fitted or top-dose-only effect, or another doubt; inactive means no such curve, though single readings can be large; an effect the other way counts as inactive or inconclusive;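 further: compound effect scored on response to added TRH at EC20 of 10 nM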
# TRHR agonist-2: human TRH receptor agonism confirmation; hit rate 8% among 970; shares compounds with TRHR enhancer-1; TRHR-expressing cells, agonist activation read-out; AID 493078; Potency, µM (series often up to 46.1 µM), most hits filed as activators; active means well fitted curve in the direction sought with a large enough effect; inconclusive means small, poorly fitted or top-dose-only effect, or another doubt; inactive means no such curve, though single readings can be large; an effect the other way counts as inactive or inconclusive; further: nearly all actives have a fitted effect of over 75% in size
# Numbers stand for hits; – = inactive; ? = inconclusive; · = not tested or not shown; ! = a repeat was not active. Unless noted, no stated cut-off is given here; in the data, active means activation above about 30%; inactive means the rest.
SMILES,TRHR agonist-1,D1 antag,D1 ag,TRHR enhancer-1,D1 PAM,TRHR enhancer-2,TRHR agonist-2
Cc1cc(NS(=O)(=O)c2ccc(NC(=O)COc3ccccc3Br)cc2)no1,–,–,–,–,–,·,·
COc1cccc(CNC(=O)CCCN2C(=O)CCn3nc(-c4cccn4C)cc32)c1,–,–,–,–,–,·,·
CCCOc1ccc(CNC(=O)C2CCN(C(=O)c3sccc3-n3cccc3)CC2)cc1,–,–,–,–,–,·,·
Cc1nn(CC(=O)NCc2ccccc2Br)c(=O)c2cc3occc3n12,–,–,–,–,–,·,·
Cc1c(C)c2ccc(OCC(=O)NCCCn3ccnc3)cc2oc1=O,–,–,–,43.1,–,–,–
CC1=NN(c2ccc(C(=O)O)cc2)C(=O)CC1,–,–,–,44,–,–,–
Cc1ccccc1N1C(=O)c2cccc3c(N(C)CCO)ccc(c23)C1=O,41,–,86,–,–,–,18µM
CN1/C(=C\C(=S)NC(=O)c2ccc([N+](=O)[O-])cc2)C(C)(C)c2ccccc21,–,–,–,48,–,–,–
CCOC(=O)c1cnc2ccc(OC(F)(F)F)cc2c1Nc1ccccc1C(=O)O,–,–,–,–,–,·,·
Cc1ccc(NC(=O)Cn2cc(S(=O)(=O)N3CCCC3)c(S(=O)(=O)N3CCCC3)c2)cc1C,–,–,–,–,–,·,·
Cc1ccc(/C=N/NC(=O)c2ccccc2OCc2cccc(Br)c2)o1,–,–,–,57.7,–,–,–
COc1ccc(C)cc1NC(=O)CN1CCN(c2ccccc2F)CC1,–,–,–,–,–,·,·
NS(=O)(=O)c1ccc(NC(=O)CN2CCN(c3ccc(F)cc3)CC2)cc1,–,–,–,–,–,·,·
OCCC1CN(Cc2ccc3nsnc3c2)CCN1CCc1ccccc1 (stereo not given),–,–,–,44.7,–,–,–
COc1cc(C)ccc1OCCCOc1ccccc1Cl,–,–,–,–,–,·,·
Cc1c(NC(=O)Cn2nc(C(F)(F)F)c3c2CCCC3)c(=O)n(-c2ccccc2)n1C,–,–,–,58.5,–,–,–
COc1ccc(NC(=O)c2ccc3nc(C)sc3c2)cc1,–,–,–,57,–,–,–
Cc1cc(C(=O)NC2CC(C)(C)Cc3c2cnn3-c2cccc(F)c2)n(C)n1 (stereo not given),–,–,–,–,–,·,·
NC(N)=NC(N)=Nc1cccc2ccccc12,–,–,–,–,–,·,·
COc1cccc(N=C2NC(=O)/C(=C/c3cc([N+](=O)[O-])ccc3O)S2)c1,55.3,–,83.4,–,–,–,?
COc1ccccc1Cc1nc2ccccc2nc1SCC(=O)Nc1c(C)cccc1C,–,–,–,–,–,·,·
Cn1c(=O)oc2cc(S(=O)(=O)N3CCCC(C(=O)NCCc4ccccc4)C3)ccc21 (stereo not given),–,–,–,–,–,·,·
CCOC(=O)c1c(C)[nH]c(C)c1S(=O)(=O)N1CCC(C(=O)N2CCN(c3cccc(C)c3)C(C)C2)CC1 (stereo not given),–,–,–,–,–,·,·
O=C(COC(=O)c1cnccn1)Nc1c(Cl)cc(Cl)cc1Cl,–,–,–,47.2,–,–,–
CS(=O)(=O)c1ccc(Cl)c(NC(=O)CN2CCCC2c2ccc3c(c2)OCCCO3)c1 (stereo not given),–,–,–,45.7,–,–,–
SMILES,TRHR agonist-1,D1 antag,D1 ag,TRHR enhancer-1,D1 PAM,TRHR enhancer-2,TRHR agonist-2
Cc1ccccc1OCC(=O)Nc1ccc(S(=O)(=O)Nc2ncccn2)cc1,–,–,–,–,–,·,·
CCc1ccccc1NS(=O)(=O)c1ccc2c(c1)NC(=O)CC(=O)N2,–,–,–,–,–,·,·
Brc1cc2c(cc1CSc1ncccn1)OCO2,–,–,–,46,–,–,–
CC(=O)N1CCN(c2ccc(NC(=O)C(C)Oc3ccc(Cl)cc3Cl)cc2)CC1 (stereo not given),–,–,–,–,–,·,·
COc1ccc(OC)c(CN2CCC(Cc3ccccc3)CC2)c1,–,–,–,–,–,–,–
Cc1cc(C)c(NC(=O)CCCOC(=O)C2=COCCO2)c(C)c1,–,–,–,–,–,·,·
COc1cccc(NC(=O)c2cc3ccccc3o/c2=N\O)c1,–,–,–,49.0,–,–,–
Cc1cccc(N2CCN(C(=O)C3CCN(S(=O)(=O)c4ccc5c(c4)oc(=O)n5C)CC3)CC2)c1C,–,–,–,–,–,·,·
CCOCCCNC(=O)c1cc(Sc2ccc(C)cc2)nc2ccccc12,–,–,–,–,–,·,·
COc1ccc(CCNC(=O)CSc2n[nH]c(-c3ccccc3Cl)n2)cc1OC,–,–,–,–,–,·,·
CCOc1ccc(-c2c(C(=O)N/N=C(\C)c3ccco3)nnn2-c2nonc2N)cc1,–,–,–,–,–,·,·
CCc1ccc(NC(=O)C[n+]2cc(-c3ccc(C)cc3)n3c2CCC3)cc1,–,–,–,42.1,–,–,–
C=CCC(CC)C(=O)NC(=O)N1CCCc2ccccc21 (stereo not given),–,–,–,42,–,–,–
Cc1c(/C=N/O)c2ccccn2c1C=O,–,–,–,60,–,–,–
Cc1csc(NC(=O)c2sc3nc(-c4cccs4)ccc3c2N)n1,51.2,–,73.3,–,–,–,10.3µM
Cc1nccc(-c2cccc(N/N=C(\C#N)C(=O)c3ccccc3)c2)n1,–,–,–,–,–,·,·
O=[N+]([O-])c1ccc(/C=C/C2=NN(c3ccccc3)C(c3ccco3)C2)o1 (stereo not given),39.9,–,97.2,–,–,–,?
COc1ccc(C(=O)COc2ncnc3cc(Cl)ccc23)cc1,–,–,–,36,–,·,·
Clc1ccc2nc(NCc3ccccc3)c3nncn3c2c1,–,–,–,–,–,·,·
COc1ccc(NC(=O)COc2ccc3c(c2)CCC3)cc1,–,–,–,42,–,–,–
Cc1ccccc1NS(=O)(=O)c1ccc2c3c(cccc13)C(=O)N2C,–,–,–,60.6,–,–,–
CCC(=O)OCc1c(C(F)(F)F)nn(C)c1Sc1ccc(F)cc1,–,–,–,–,–,·,·
O=C(Nc1ccccc1Cl)C1CCCN(c2ncnc3c2nc2n3CCCCC2)C1 (stereo not given),–,–,–,–,–,·,·
O=[N+]([O-])c1ccccc1S(=O)(=O)Nc1cccc(-c2ccc3nncn3n2)c1,–,–,–,46,–,–,–
CCCC(=O)NC1C2CC3CC(C2)CC1C3 (stereo not given),–,–,–,51,–,–,–
